Data published in PubChem BioAssay AID1159580 (chemical genetic matrix, 2015).
Screen size: about 5,500 compounds; about 2,000 (36%) were called active. Not shown: some 18% with an inconclusive outcome. No stated cut-off is given here; in the data, active means normalized growth mostly below about 0.91 (no sharp cut-off); inconclusive means no clear call, values can overlap the other calls; inactive means mostly above about 0.92. The list shows a part of the results.

Assay: chemical genetic growth profiling, strain panel (AID 1159580);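 further: tested at 20 µM; growth read once vehicle control cultures reached saturation at 30 °C; 1 = growth at the plate median or of vehicle wells; lower values mean less growth of the strain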
Settings: growth OD

Measured: normalized growth

COc1ccc(-c2oc3c(CC=C(C)C)c(O[C@@H]4O[C@H](CO)[C@@H](O)[C@H](O)[C@H]4O)cc(O)c3c(=O)c2O[C@@H]2O[C@@H](C)[C@H](O)[C@@H](O)[C@H]2O)cc1
inactive: S. cerevisiae deletion strains, locus YJR066W, strain TOR1, hits give low values 0.949 | S. cerevisiae deletion strains, locus YKL009W, strain mrt4, hits give low values 0.963 | S. cerevisiae deletion strains, locus YKL068W, hits give low values 0.986 | S. cerevisiae deletion strains, locus YKL085W, strain MDH1 (second series), hits give low values 0.975 | S. cerevisiae deletion strains, locus YKL085W, strain MDH1, hits give low values 0.975 | S. cerevisiae deletion strains, locus YKL160W, strain elf1, hits give low values 1 | S. cerevisiae deletion strains, locus YKL190W, strain CNB1, hits give low values 1.02 | S. cerevisiae deletion strains, locus YKR001C, strain vps1, hits give low values 0.993 | S. cerevisiae deletion strains, locus YKR026C, strain gcn3, hits give low values 1.04 | S. cerevisiae deletion strains, locus YKR091W, strain srl3, hits give low values 1.03 | S. cerevisiae deletion strains, locus YLL001W, strain dnm1, hits give low values 1.01 | S. cerevisiae deletion strains, locus YLL026W, hits give low values 1.04 | S. cerevisiae deletion strains, locus YLL041C, strain sdh2, hits give low values 1.04 | S. cerevisiae deletion strains, locus YLR027C, strain aat2, hits give low values 1.03 | S. cerevisiae deletion strains, locus YLR039C, strain RIC1, hits give low values 1.01 | S. cerevisiae deletion strains, locus YLR058C, strain SHM2, hits give low values 0.988 | S. cerevisiae deletion strains, locus YLR102C, strain apc9, hits give low values 0.974 | S. cerevisiae deletion strains, locus YLR113W, strain HOG1, hits give low values 1.04 | S. cerevisiae deletion strains, locus YLR221C, strain rsa3, hits give low values 1.04 | S. cerevisiae deletion strains, locus YLR258W, strain gsy2, hits give low values 1.01 | S. cerevisiae deletion strains, locus YLR262C, strain YPT6 (second series), hits give low values 1.05 | S. cerevisiae deletion strains, locus YLR262C, strain YPT6, hits give low values 0.971 | S. cerevisiae deletion strains, locus YLR268W, strain sec22, hits give low values 0.969 | S. cerevisiae deletion strains, locus YLR320W, strain mms22, hits give low values 1.04 | S. cerevisiae deletion strains, locus YLR330W, strain CHS5, hits give low values 1.01 | S. cerevisiae deletion strains, locus YLR342W, strain FKS1 (second series), hits give low values 1.06 | S. cerevisiae deletion strains, locus YLR342W, strain FKS1, hits give low values 1.04 | S. cerevisiae deletion strains, locus YLR357W, strain rsc2, hits give low values 1.02 | S. cerevisiae deletion strains, locus YLR370C, strain arc18, hits give low values 1.02 | S. cerevisiae deletion strains, locus YLR371W, strain rom2, hits give low values 0.965 | S. cerevisiae deletion strains, locus YLR384C, strain iki3, hits give low values 1.01 | S. cerevisiae deletion strains, locus YLR418C, strain cdc73, hits give low values 0.998 | S. cerevisiae deletion strains, locus YML016C, strain PPZ1, hits give low values 1 | S. cerevisiae deletion strains, locus YML032C, strain rad52, hits give low values 1 | S. cerevisiae deletion strains, locus YML120C, strain ndi1, hits give low values 1.02 | S. cerevisiae deletion strains, locus YML124C, strain tub3, hits give low values 0.975 | S. cerevisiae deletion strains, locus YMR058W, strain fet3, hits give low values 1.04 | S. cerevisiae deletion strains, locus YMR078C, strain ctf18, hits give low values 0.977 | S. cerevisiae deletion strains, locus YMR125W, strain sto1, hits give low values 1.04 | S. cerevisiae deletion strains, locus YMR129W, hits give low values 1.04 | S. cerevisiae deletion strains, locus YMR205C, strain PFK2, hits give low values 1.04 | S. cerevisiae deletion strains, locus YMR223W, strain ubp8, hits give low values 0.979 | S. cerevisiae deletion strains, locus YMR231W, strain pep5, hits give low values 1 | S. cerevisiae deletion strains, locus YMR263W, strain SAP30, hits give low values 1 | S. cerevisiae deletion strains, locus YMR307W, strain GAS1, hits give low values 1.15 | S. cerevisiae deletion strains, locus YNL067W, strain RPL9B, hits give low values 0.963 | S. cerevisiae deletion strains, locus YNL071W, strain lat1, hits give low values 1.03 | S. cerevisiae deletion strains, locus YNL128W, strain TEP1, hits give low values 0.974 | S. cerevisiae deletion strains, locus YNL183C, strain NPR1, hits give low values 0.952 | S. cerevisiae deletion strains, locus YNL209W, strain ssb2, hits give low values 1.03 | S. cerevisiae deletion strains, locus YNL233W, strain BNI4, hits give low values 0.99 | S. cerevisiae deletion strains, locus YNL248C, strain rpa49, hits give low values 1.04 | S. cerevisiae deletion strains, locus YNL250W, strain rad50, hits give low values 0.93 | S. cerevisiae deletion strains, locus YNL271C, strain bni1, hits give low values 0.965 | S. cerevisiae deletion strains, locus YNL298W, strain CLA4, hits give low values 0.981 | S. cerevisiae deletion strains, locus YNL307C, strain MCK1, hits give low values 0.979 | S. cerevisiae deletion strains, locus YNL322C, strain KRE1 (second series), hits give low values 1.03 | S. cerevisiae deletion strains, locus YNR049C, strain mso1, hits give low values 1.03 | S. cerevisiae deletion strains, locus YNR052C, strain pop2, hits give low values 0.984 | S. cerevisiae deletion strains, locus YOL012C, strain htz1 0.851 | S. cerevisiae deletion strains, locus YOL147C, strain pex11, hits give low values 0.989 | S. cerevisiae deletion strains, locus YOR001W, strain rrp6, hits give low values 1.05 | S. cerevisiae deletion strains, locus YOR061W, strain CKA2, hits give low values 0.992 | S. cerevisiae deletion strains, locus YOR069W, strain VPS5, hits give low values 0.999 | S. cerevisiae deletion strains, locus YOR070C, strain gyp1, hits give low values 1.01 | S. cerevisiae deletion strains, locus YOR080W, strain dia2, hits give low values 1.04 | S. cerevisiae deletion strains, locus YOR083W, strain WHI5, hits give low values 0.988 | S. cerevisiae deletion strains, locus YOR106W, strain vam3, hits give low values 0.989 | S. cerevisiae deletion strains, locus YOR136W, strain idh2, hits give low values 0.985 | S. cerevisiae deletion strains, locus YOR144C, strain elg1, hits give low values 1 | S. cerevisiae deletion strains, locus YOR184W, strain ser1, hits give low values 0.984 | S. cerevisiae deletion strains, locus YOR231W, strain MKK1, hits give low values 1.02 | S. cerevisiae deletion strains, locus YOR265W, strain rbl2, hits give low values 1.02 | S. cerevisiae deletion strains, locus YOR270C, strain vph1, hits give low values 0.999 | S. cerevisiae deletion strains, locus YOR290C, strain snf2, hits give low values 0.981 | S. cerevisiae deletion strains, locus YOR316C, strain cot1, hits give low values 0.976 | S. cerevisiae deletion strains, locus YPL051W, strain arl3, hits give low values 1.02 | S. cerevisiae deletion strains, locus YPL055C, strain LGE1, hits give low values 1 | S. cerevisiae deletion strains, locus YPL078C, strain atp4, hits give low values 0.986 | S. cerevisiae deletion strains, locus YPL106C, strain sse1, hits give low values 1.04 | S. cerevisiae deletion strains, locus YPL240C, strain hsp82, hits give low values 1.02 | S. cerevisiae deletion strains, locus YPL241C, strain CIN2, hits give low values 0.99 | S. cerevisiae deletion strains, locus YPL256C, strain CLN2, hits give low values 1 | S. cerevisiae deletion strains, locus YPR119W, strain clb2, hits give low values 0.98 | S. cerevisiae deletion strains, locus YPR141C, strain kar3, hits give low values 0.968 | S. cerevisiae deletion strains, locus YPR163C, strain tif3, hits give low values 0.978 | S. cerevisiae deletion strains, locus YPR167C, strain met16, hits give low values 0.983 | S. cerevisiae deletion strains, strain wtn01, hits give low values 0.986 | S. cerevisiae strains, strain wild type, hits give low values 1.01
